We go through 84 molecules from PubChem BioAssay AID651800 (The Scripps Research Institute Molecular Screening Center, 2012).

Molecules are shown by their SMILES. In all, about 360,000 compounds went through this assay and about 1,300 (0.36%) were called active. This is one part of a sample in which actives are shown more often than they occur. Values without a mark were called inactive. Rule as the data show it: active = inhibition above about 19%; inactive = the rest.

For the experiment, the system named is T-cell receptor (TCR). The experiment is described as follows: inhibitors of human TCR-CD3 interaction, primary screen, biochemical, fluorescence, TAMRA-labeled TCR probe (AID 651800).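 Also: recombinant mutant TCR 2C K166C tagged with TAMRA read by polarization; 0% = receptor in buffer alone and 100% = receptor with positive control.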 The conditions noted are these: at 9.4 µM, hits give high values.
As usually defined, the inhibition is the relative decrease from the control value, in per cent. Regarding `O=C(CCNC(=O)c1ccccc1Cl)NN=Cc1ccco1`, the inhibition was -5.52%.

As for `CNC(=S)NNC(=O)c1oc2nc(-c3ccccc3)cc(-c3ccco3)c2c1N`, the inhibition is 59.3% (active).

`Cc1cc(OCCCC(=O)Nc2cc(S(=O)(=O)N3CCOCC3)ccc2N2CCOCC2)ccc1Cl`: the inhibition is 0.46%. Under `Nc1ccc2nc3c(=O)[nH]c(=S)[nH]c3nc2c1` stands 109% (active); under `COc1cccc(CNC(=O)[C@H]2CCCN2C(=O)[C@H]2CCCN2C(=O)c2cc(F)cc(F)c2)c1`, -6.91%; under `COc1cc(C(=O)NCC2(c3ccccc3)CCCC2)ccc1OC(C)C`, 35.4% (active).

Take `COC(=O)Cc1nnn2c1[C@H](C)[C@H](c1ccccc1Br)OCC2`: the inhibition was -3.6%. As to `CC(C)CNc1cccc2c1S(=O)(=O)N[C@H](CC(C)C)CO2`, the inhibition is -1.27%. For `CC(NC(=O)c1ccccc1F)c1cccc2ccccc12` (centres undefined), the inhibition is -0.21%.

As to `COC(=O)c1cc(Oc2ccc(S(=O)(=O)N3CCOCC3)cc2[N+](=O)[O-])cc(C(=O)OC)c1`, the inhibition was 7.58%. Turning to `Nc1ncnc2c1ncn2[C@@H]1O[C@H](C(=O)N[C@@H](CCc2ccccc2)C(=O)NCC(=O)N2CCOCC2)[C@@H](O)[C@H]1O`, the inhibition was 10.8%. Consider `C=CC1=C(C(=O)O)N2C(=O)[C@@H](NC(=O)/C(=N/OCC(=O)O)c3csc(N)n3)[C@H]2SC1`, for which the inhibition was 25.6% (active).

For `Cc1ccc(CNC(=O)Cc2cn(C)c3ccccc23)cc1`, the inhibition was 6.02%. With `O=S(=O)(c1cccs1)N1CCCc2nc(-c3ccc(Br)cc3)ccc21`, the inhibition is 3.53%. On to `CCOc1cc(/C=N/NC(=O)c2cccc(S(=O)(=O)N3CCOCC3)c2)ccc1OCC(=O)N(C)C`, for which the inhibition is -6.38%. As for `CC(=O)NCc1ccc(S(=O)(=O)NC2CCN(Cc3ccccc3)CC2)cc1`, the inhibition was 0.98%. Regarding `Cc1cc2c(nc1C)CCCN2C`, the inhibition is -1.06%. Consider `CCOc1ccc(-n2c(O)c(/C=N/Nc3nnc(C)c(=O)[nH]3)c3ccccc3c2=O)cc1`, for which the inhibition was 43.9% (active). As for `O=C1C(Cc2ccc(O)cc2)NC(=S)N1Cc1ccccc1` (centres undefined), the inhibition was 25.9% (active). Regarding `C[C@H](O)[C@@H]1C(=O)N2CCc3c([nH]c4c(-c5ccc6c(c5)OCO6)cccc34)[C@@H]2C[C@@H]1N(C)C(=O)c1ccco1`, the inhibition was -0.59%. As for `O=C(NCc1ccccc1)[C@H]1CCCN1C(=O)[C@H]1CCCN1C(=O)c1cc(F)cc(F)c1`, the inhibition is 1.6%.

For `CC(C)[C@@H](C)/C=C/[C@@H](C)[C@H]1CC[C@@H]2[C@]1(C)CCC1[C@]23C=C[C@]2(C[C@@H](O)CC[C@]12C)N(c1ccc([N+](=O)[O-])cn1)O3` (some centres undefined), the inhibition was 0.39%.

As to `Nc1ncnc2c1ncn2[C@@H]1O[C@H](C(=O)N[C@@H](CCc2ccccc2)C(=O)N2CCCN(Cc3cccs3)CC2)[C@@H](O)[C@H]1O`, the inhibition is 3.68%. Under `CC(=O)N1c2ccccc2N(Cc2ccc([N+](=O)[O-])cc2)C(=O)C1(C)C` stands -3%.

For `CC1CCCN(c2cccc3c2S(=O)(=O)N(Cc2ccc(F)cc2)[C@@H](C)[C@H](c2ccccc2)O3)C1` (some centres undefined), the inhibition was -3.78%. In the case of `COc1ccccc1C(=O)NNC(=O)CCN1C(=O)/C(=C\c2ccccc2)SC1=S`, the inhibition is 23.9% (active). As for `CCCCc1ccc(NC(=O)CN2C(=O)NC(Cc3ccccc3)C2=O)cc1` (centres undefined), the inhibition is -0.34%.

For the molecule `CSc1ccc(Oc2cccc3c2S(=O)(=O)N([C@H](C)c2ccccc2)C[C@@H](COCc2ccccc2)O3)cc1C`, the inhibition was 11.5%. On to `C[C@@H]1ON(C)[C@H]2C[C@H]3c4cc(N5CCOCC5)ccc4CCN3C[C@@H]12`, for which the inhibition was 7.02%. Under `CCOc1ccc(-n2c(SCC(=O)Nc3cc(C(=O)O)ccc3Cl)nc3ccccc3c2=O)cc1` stands -2.21%; under `OC(CCl)CCl`, 2.99%; under `COC(=O)[C@]1(Cc2ccccc2)NC=C(C(=O)c2ccccc2)[C@@H]1c1cccc(OC)c1`, -0.52%.

As for `Cc1cc(OC(=O)NCCc2ccc(F)cc2)ccc1F`, the inhibition is 1.4%. Take `NNC(=O)c1oc2nc(-c3ccccc3)cc(-c3ccco3)c2c1N`: the inhibition was 16.2%. For the molecule `CC[C@H](C)[C@H]1CNC(=O)C(=O)N1CC1CCN(CCc2ccc(OC)c(OC)c2)CC1`, the inhibition is 4.26%. For `Oc1ccc(N=Cc2sc3ccccc3c2Cl)cc1` the value was 89.3% (active); for `CN[C@H]1C[C@H]2c3[nH]c4c(-c5ccccc5)cccc4c3CCN2C(=O)[C@H]1[C@H](C)O`, 2.21%; for `NCCN1CCN2C(=O)CN(C(=O)c3ccccc3)CC12` (centres undefined), -1.77%. Turning to `CC(C)CNc1cccc2c1S(=O)(=O)N[C@H](C)CO2`, the inhibition is 0.56%.

Take `COc1ccccc1N(CC(=O)N1CCCCC1)S(=O)(=O)c1ccccc1`: the inhibition was 3.6%. Under `CNC(=S)NNC(=O)c1ccc(N(C)C)cc1` stands 5.64%.

Take `O=C(Nc1cccc2ccccc12)NC1CC1`: the inhibition is 10.8%. Under `CC(=O)C1=C(C)N(Cc2ccccc2)C(=S)NC1c1cccc(Br)c1` (centres undefined) stands -1.04%. As to `Cn1c(=O)c(C(=O)Nc2ncccn2)c(O)c2ccccc21`, the inhibition is 3.65%. Take `O=C(NS(=O)(=O)c1cccs1)[C@H]1O[C@@H](n2ccc(=O)[nH]c2=O)[C@H](O)[C@@H]1O`: the inhibition was -0.49%. Take `C=C1c2c(Cl)ccc(O)c2C(O)=C2C(=O)[C@]3(O)C(O)=C(C(N)=O)C(=O)[C@@H](N(C)C)[C@@H]3[C@@H](O)C12` (some centres undefined): the inhibition is 33.5% (active).

In the case of `C=CC1=C(C(=O)O)N2C(=O)[C@@H](NC(=O)/C(=N\OCC(=O)O)c3csc(N)n3)[C@H]2SC1`, the inhibition is 4.98%. For `Cc1nc(NC(=O)C(C)(C)C)sc1[N+](=O)[O-]` the value was -8.33%. `Cc1ccccc1C(=O)N[C@H](C(=O)N1CCC[C@H]1C(=O)NCc1ccccc1)C(C)C`: the inhibition is 2.94%.

As for `C(=N/N1CCN(c2ccccc2)CC1)/c1cccs1`, the inhibition is 4.89%. `COC(=O)C1=C(C)N(Cc2cccc(C(F)(F)F)c2)C(=NCc2ccccc2)NC1c1ccccc1C(F)(F)F` (centres undefined): the inhibition is 2.13%. As to `COc1ccccc1CCC(=O)NNC(=O)c1ccncc1`, the inhibition is 1.16%.

With `COc1ccc(-c2c(-c3cc(OC)cc(OC)c3)n(C)c3ccc(-c4ccn[nH]4)cc23)cc1`, the inhibition is 23.9% (active). Under `O=C(O)Cn1cnc2c(NCc3ccccc3)ncnc21` stands -4.94%; under `O=C(NCC(O)c1nc2ccccc2[nH]1)c1ccc(Br)cc1` (centres undefined), 4.63%. For the molecule `CCN(CC)c1ccc2cc(C(N)=O)/c(=N\NC(=O)c3ccncc3)oc2c1`, the inhibition is 30.5% (active). As for `O=C(NNC(=O)c1ccccc1O)c1ccccc1O`, the inhibition was 40% (active).

As for `CCOC(=O)C(C)n1nc(-c2ccccc2)c2ccccc2c1=O` (centres undefined), the inhibition is 1.19%. For the molecule `COCCOC(=O)c1sc(=S)n(CCOC)c1N`, the inhibition was 38.1% (active). `COc1cc(OC)cc(C(=O)N[C@H](C(=O)Nc2nc3ccccc3[nH]2)C(C)C)c1`: the inhibition is -1.15%. For `Cc1cc(Br)cn2c(Cc3ccccc3C(F)(F)F)c(-c3ccc(C#N)cc3)nc12` the value was 4.41%; for `COc1cc(/C=C(/NC(=O)c2ccccc2)C(=O)Nc2cccc(O)c2)c([N+](=O)[O-])cc1OC`, -4.87%.

`COc1cccc(CNC(=O)[C@H]2CCCN2C(=O)[C@H]2CCCN2C(=O)c2ccc(F)cc2)c1`: the inhibition was 5.75%.

For the molecule `COc1ccc(NS(=O)(=O)c2cc(NC(=O)C3CCCCC3)ccc2N2CCOCC2)cc1`, the inhibition is 0.76%. For `CCN(C(=O)Nc1cccc2ccccc12)c1ccccc1` the value was 66.9% (active); for `COC(=O)c1cc2c(c3c4cc(F)ccc4n(S(=O)(=O)c4ccccc4)c13)C(=O)N(Cc1ccccc1OC)C2`, 2.91%; for `Cc1ccc(NC(=O)N2c3ccccc3SC2c2ccco2)c(C)c1` (centres undefined), 1.82%. `Cc1cc(C(=O)CCC(=O)NNC(=O)c2ccccc2O)c(C)s1`: the inhibition was 25.6% (active). Under `COC(=O)[C@]12C[C@H](CC(=O)N3CCN(C(=O)C4CC4)CC3)C(=O)N(Cc3ccc4c(c3)OCO4)C1=C[C@H](C(C)(C)C)O[C@@H]2C` stands 3.03%; under `CCCCCCCCN1C(=O)[C@@H](CC(=O)N2CCN(C(=O)OCC)CC2)C[C@@]2(C(=O)OC)C1=C[C@H](C1CCCC1)O[C@@H]2C`, 6.64%. In the case of `COc1ccc(C2(CNC(=O)Cc3ccc(OC)c(OC)c3)CCCC2)cc1`, the inhibition was 8.2%. As to `COCCCNC(=O)C[C@H]1C[C@@]2(C(=O)OC)C(=C[C@H](C(C)(C)C)O[C@@H]2C)N(Cc2ccc3c(c2)OCO3)C1=O`, the inhibition was 3.16%.

In the case of `COC(=O)C1=C(C)N(Cc2ccc(C(F)(F)F)cc2)C(=NCc2ccccc2)NC1c1ccccc1C(F)(F)F` (centres undefined), the inhibition was -1.22%. For `COC(=O)[C@]12C[C@H](CC(=O)NCCC(C)C)C(=O)N(CCc3ccc(OC)c(OC)c3)C1=C[C@H](C(C)(C)C)O[C@@H]2C`, the inhibition was -1.41%. On to `COc1ccccc1C(=O)N1O[C@]23C=C[C@]14C[C@@H](O)CC[C@]4(C)C2CC[C@]1(C)[C@@H]([C@H](C)/C=C/[C@H](C)C(C)C)CC[C@H]13` (some centres undefined), for which the inhibition is -1.2%. `O=C(NCc1ccccc1)[C@H]1CCCN1C(=O)[C@@H]1CCCN1C(=O)c1ccc(Cl)cc1Cl`: the inhibition was 5.28%. For `COC(=O)C1=C(C)N(Cc2ccc(C(F)(F)F)cc2)C(=NCc2ccc(C(F)(F)F)cc2)NC1c1cccc(Cl)c1` (centres undefined) the value was 1.76%. `Cc1ccc(CNC(=O)COc2ccc3c(c2)CCC3)cc1`: the inhibition was 1.31%. For `CC(NC(=S)Nc1ccc(S(N)(=O)=O)cc1)c1ccc2c(c1)OCO2` (centres undefined) the value was -3.8%; for `COc1ccc(CC(=O)N/N=C/c2cc([N+](=O)[O-])cc(Br)c2O)cc1`, 37.3% (active); for `O=C(NCc1ccccc1)[C@H]1CCCN1C(=O)[C@H]1CCCN1C(=O)N1CCOCC1`, 4.79%. For `COCCNC(=O)COc1ccc(N(C)S(=O)(=O)c2ccc3ccccc3c2)cc1` the value was -0.41%; for `O=C(Nn1c(SCc2ccc([N+](=O)[O-])cc2)nc2ccccc2c1=O)c1ccc(F)cc1`, 4.61%. Take `CCOc1ccc(N/C(N)=N/c2nc(C)c(C)c(=O)[nH]2)cc1`: the inhibition was 4.59%.
